Results taken from PubChem BioAssay (NCI).
Values joined by “and” are separate entries in the source; they are usually repeats but may differ in a detail not shown here. Equal values may be shown once. Compounds without any hit were thinned out: in the full panel of roughly 83,000, 20% have a hit.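 Each cell line was grown in a 96-well plate and treated with one concentration of compound for 48 hours. Values below 10 were considered active.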 Active and inactive are the calls of the source.

How the values were obtained:
Assay in all cases: NCI-60 one-dose screen, 48 h (100 = growth as untreated, 0 = no growth, -100 = all killed)
Settings in all cases: 10 µM unless noted
[1] = test system: HCT-15 colon
[2] = test system: HT29 colon
[3] = test system: SNB-75 CNS
[4] = test system: SNB-19 CNS
[5] = test system: U251 CNS
[6] = test system: PC-3 prostate
[7] = test system: SK-MEL-5 melanoma
[8] = test system: UACC-62 melanoma
[9] = test system: LOX IMVI melanoma
[10] = test system: SK-MEL-28 melanoma

Compound	growth [1]	growth [2]	growth [3]	growth [4]	growth [5]	growth [6]	growth [7]	growth [8]	growth [9]	growth [10]
Cc1ccc(S(=O)(=O)N(CCn2ccnc2[N+](=O)[O-])CCn2ccnc2[N+](=O)[O-])cc1	103% (inactive)	112% (inactive)	96% (inactive)	101% (inactive)	102% (inactive)	94.9% (inactive)	99.3% (inactive)	94% (inactive)	102% (inactive)	106% (inactive)
CCCCCCCCCc1ccc(C(=O)Nc2cc(C)ccc2C(=O)OC)cc1	103% (inactive)	98.9% (inactive)	117% (inactive)	106% (inactive)	112% (inactive)	105% (inactive)	102% (inactive)	83.7% (inactive)	102% (inactive)	107% (inactive)
CCCCC[C@@H]1C/C=C(\C)[C@@H](O)C(C)(C)C(=O)[C@@H](C)/C=C(\C)[C@@H]2C[C@H](O)C[C@](O)(CC(=O)O1)O2	38.4% (inactive)	50.4% (inactive)	32.9% (inactive)	37.2% (inactive)	61.2% (inactive)	21.4% (inactive)	-17.6% (active)	55.8% (inactive)	50.9% (inactive)	76.3% (inactive)
O=C(c1ccc(O)cc1)C1[C@H](c2ccccc2Br)[C@@H](c2ccccc2)NC12C(=O)Nc1ccccc12 (stereo not given in full)	34.7% (inactive)	-7.42% (active)	36.8% (inactive)	58.5% (inactive)	7.5% (active)	18.2% (inactive)	28.1% (inactive)	31.9% (inactive)	5.24% (active)	59.3% (inactive)
CCCSc1nnc(-c2sc3nc4ccccc4n3c2C)o1	99.2% (inactive)	110% (inactive)	95.6% (inactive)	99.8% (inactive)	113% (inactive)	105% (inactive)	98.5% (inactive)	94.5% (inactive)	113% (inactive)	110% (inactive)
Cn1cc(-c2cc(N)n3nc(-c4c[nH]c5ccc(Cl)cc45)cc3n2)c2cc(Br)cnc21	-80.2% (active)	-72% (active)	-24.4% (active)	2.78% (active)	-73.9% (active)	-52.4% (active)	-57% (active)	-59.6% (active)	-93.3% (active)	-25.9% (active)
O=C(OCCOCCO)N(c1cccc(Br)c1)c1nc(SCCN2CCOCC2)nc2c1cnn2CC(Cl)c1ccc(Br)cc1 (stereo not given)	-38.8% (active)	0.205% (active)	47.7% (inactive)	-69% (active)	14.9% (inactive)	12.1% (inactive)	34.2% (inactive)	-58.9% (active)	-92.8% (active)	-43.5% (active)
NS(=O)(=O)c1ccc(N2N=C(c3ccc(NC(=O)Nc4ccccc4)cc3)CC2c2ccc(Br)cc2)cc1 (stereo not given)	-89.1% (active)	-57% (active)	-43.1% (active)	-98.2% (active)	-86.2% (active)	-45.2% (active)	-99.8% (active)	-96.2% (active)	-100% (active)	-98.1% (active)
CN1CCN(C(=O)Oc2cc3c(c4ccccc24)[C@H](CCl)CN3C(=O)c2cc3cc(OCCCN4CCC4)ccc3[nH]2)[C@@H]2CSSC[C@H]21	2.11% (active)	2.15% (active)	-64.6% (active)	-64.6% (active)	-42.8% (active)	-12.2% (active)	-74.1% (active)	-81.9% (active)	-61.6% (active)	-39.5% (active)
CC1=C(C(=O)Nc2ccccc2)C(c2cccc3ccccc23)n2c(nc3ccccc32)N1 (stereo not given)	64.6% (inactive)	40.5% (inactive)	-63% (active)	20.2% (inactive)	25% (inactive)	31.3% (inactive)	82.6% (inactive)	66.8% (inactive)	53.5% (inactive)	70% (inactive)
COC(=O)c1c(C(=O)OC)c2c3ccccc3c3ccccc3n2c1C(=O)C(F)(F)F	101% (inactive)	103% (inactive)	87.9% (inactive)	102% (inactive)	105% (inactive)	72.4% (inactive)	93.7% (inactive)	63% (inactive)	87.7% (inactive)	103% (inactive)
COc1cc(/C=N/NC(=O)c2ccc(OCc3nc4ccc(C)cc4[nH]3)cc2)cc(OC)c1OC	38.9% (inactive)	18.9% (inactive)	135% (inactive)	66.2% (inactive)	29% (inactive)	49.7% (inactive)	18.3% (inactive)	29.9% (inactive)	40.4% (inactive)	39.4% (inactive)
CC[C@]12C=CCN3CC[C@@]4(c5ccc(OC)cc5N(C)[C@H]4[C@@](O)(C(=O)OC)[C@@H]1OC(=O)CCCC[P+](c1ccc(F)cc1)(c1ccc(F)cc1)c1ccc(F)cc1)[C@@H]32	102% (inactive)	15.9% (inactive)	-5.3% (active)	6.61% (active)	13% (inactive)	15.7% (inactive)	-59.7% (active)	-69.6% (active)	25% (inactive)	-54.9% (active)
O=C1Nc2cc(-c3ccc(NS(=O)(=O)c4ccc(-c5ccccc5)cc4)cc3)ccc2/C1=C/c1ccc[nH]1	14.6% (inactive)	0.595% (active)	53.2% (inactive)	72.5% (inactive)	28.2% (inactive)	31.1% (inactive)	46.2% (inactive)	55% (inactive)	20.2% (inactive)	52.1% (inactive)
Nc1nnc(CS(=O)(=O)c2ccccc2)s1	99.9% (inactive)	94.6% (inactive)	102% (inactive)	103% (inactive)	95.6% (inactive)	93% (inactive)	131% (inactive)	91% (inactive)	84.6% (inactive)	112% (inactive)
O=[N+]([O-])c1cccc(-c2nnc3c(/C=C/c4ccc(F)cc4)nc4ccccc4n23)c1	85.8% (inactive)	98.5% (inactive)	54.1% (inactive)	92.5% (inactive)	95.9% (inactive)	103% (inactive)	90.9% (inactive)	85.1% (inactive)	98.5% (inactive)	107% (inactive)
Cc1cccc(/C=C/c2ccc(NC(=S)NCCCCN(C)C)cc2)c1	-99.4% (active)	-64.2% (active)	-84.4% (active)	-84% (active)	-64.8% (active)	-40.4% (active)	-92.3% (active)	-88.4% (active)	-99.1% (active)	-96.5% (active)
COc1ccc(NC(=O)Cn2c(/C=C/c3cccc(OC)c3)nc3ccccc3c2=O)cc1	70.9% (inactive)	51.8% (inactive)	-34.5% (active)	56.4% (inactive)	-26.5% (active)	73.9% (inactive)	92.7% (inactive)	57.8% (inactive)	22.4% (inactive)	89.3% (inactive)
CN1CCN(c2ccc3c4c(cccc24)C(=O)N(c2cccc(-c4nn(-c5ccccc5)cc4-c4nc5ccccc5s4)c2)C3=O)CC1	10.2% (inactive)	45.6% (inactive)	81.9% (inactive)	82.9% (inactive)	67.9% (inactive)	90.6% (inactive)	90.3% (inactive)	119% (inactive)	96.6% (inactive)	51.6% (inactive)
COc1ccc(-c2nnc3c(/C=C/c4ccc(Br)cc4)nc4ccccc4n23)cc1	-60.7% (active)	-34.1% (active)	83.4% (inactive)	86.3% (inactive)	68.4% (inactive)	86.4% (inactive)	49.4% (inactive)	40.8% (inactive)	-87.9% (active)	72.4% (inactive)
O=C1C=CC(=CC=C2N(Cc3ccc4ccccc4c3)c3ccccc3N2Cc2ccc3ccccc3c2)C=C1	94.7% (inactive) and 95.3% (inactive)	15.1% (inactive) and 13.2% (inactive)	39.6% (inactive) and 26.9% (inactive)	8.3% (active) and 11.1% (inactive)	17.4% (inactive) and 17.6% (inactive)	18.6% (inactive) and 16.6% (inactive)	-64.3% (active) and -51.3% (active)	2.32% (active) and 11.9% (inactive)	14.8% (inactive) and 19.6% (inactive)	16.7% (inactive) and 20.5% (inactive)
COc1ccc(SC2c3cc(OC)ccc3Oc3nc(N)c(C#N)c(N)c32)cc1 (stereo not given)	80.5% (inactive)	97.4% (inactive)	49.6% (inactive)	71.7% (inactive)	65.3% (inactive)	42.4% (inactive)	60.4% (inactive)	65.5% (inactive)	5.16% (active)	111% (inactive)
CN1CCN(C(=O)CCN(C(=O)Oc2cc3c(c4ccccc24)[C@H](CCl)CN3C(=O)c2cc3cc(OCCCN4CCC4)ccc3[nH]2)[C@H]2CCSSC2)CC1	-37% (active)	-69.8% (active)	-58.5% (active)	-50.7% (active)	-65.9% (active)	-65% (active)	-93.7% (active)	-81.9% (active)	-71.8% (active)	-89.2% (active)
CCCn1c(NC(=O)c2cccc(C(N)=O)c2)nc2ccc(CN3CCCCC3)cc21	67.1% (inactive)	91% (inactive)	128% (inactive)	111% (inactive)	106% (inactive)	63.2% (inactive)	102% (inactive)	113% (inactive)	93.4% (inactive)	106% (inactive)
C[C@@H](Nc1c(C#N)cnc2ccc(-c3cnc4[nH]ncc4c3)cc12)c1ccccc1	8.64% (active)	79.5% (inactive)	-26.9% (active)	30.7% (inactive)	23.4% (inactive)	13.4% (inactive)	-67.5% (active)	-16% (active)	16% (inactive)	15.4% (inactive)
